# Source: PubChem BioAssay
# “And” between values parts separate entries of the source, which are not always exact repeats. Equal values may be shown once. For some assays here: Entries with a potency or affinity are not part of this list. The source made the active and inactive calls.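 How the source made its calls, unless noted: active means thallium flux through the channel raised or lowered by more than 3 SD from vehicle-only wells, actives on both sides; inactive means the rest.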
# Experiments:
# [1] = polyglutamine-triggered caspase-3 activation inhibitors, cell-based (AID 1583); conditions: polyglutamine-induced caspase-3 activation, cell assay; stronger effect = higher value;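 tested at 10 µM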
# [2] = suppressors of polyQ aggregation in yeast, 75Q-TubU reporter (AID 1593); conditions: Yeast 75Q polyglutamine aggregation reporter
# [3] = rescue of polyQ-huntingtin neuronal dysfunction in worms, whole organism, C. elegans mechanosensory neurons, N-terminal huntingtin (AID 1599); conditions: touch response, stronger effect = higher value
# [4] = inhibitors of mitochondrial cytochrome c release, biochemical, purified mitochondria (AID 1603); conditions: stronger effect = lower value;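 further: mouse liver mitochondria challenged with calcium chloride; signal normalized to the plate average as 100%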
# [5] = inhibitors of polyQ protein aggregation (AID 1604); conditions: polyglutamine-induced protein aggregation inhibition assay; stronger effect = higher value; tested at 2.5 µM
# [6] = enhancers of glutamate uptake in motor neurons, MN-1 cell line (AID 1612); conditions: MN-1 motor neuron cells, stronger effect = higher value;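 further: tested at 1 µM final; 0% = mean of DMSO vehicle wells on each plate; positive means more glutamate uptake than control and negative means less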
# [7] = suppressors of polyglutamine aggregation in yeast, 75Q-TubH (AID 1616); conditions: S. cerevisiae 75Q-TubH polyglutamine aggregation suppression; stronger effect = higher value
# [8] = hESC survival regulators, cell-based (AID 493140; call rule not given here;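 further: cells exposed to compounds for four days before counting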); conditions: human embryonic stem cell survival screen; stronger effect = higher value
# [9] = test system: Hepatitis C virus NS3 helicase; assay: HCV NS3 helicase inhibitors, primary screen, biochemical, fluorescence polarization, LOPAC1280 library (AID 687035; in the data active means inhibition above about 37%); conditions: Purified HCV NS3 helicase, Cy5-dT15 ssDNA binding fluorescence polarization; stronger effect = higher value; concentration not given here
# [10] = Cy5 fluorescence interference with SSB-bound oligo, artefact control for HCV NS3 helicase inhibitor project, biochemical, NIH Clinical Collection, E. coli SSB (AID 743268; call rule not given here)
# [11] = modulation of C. elegans fzo-1 (AID 1259413; call rule not given here;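 further: fzo-1 mutant C. elegans worms in liquid wells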); conditions: C. elegans fzo-1 modulator screen, mean read-out; stronger effect = higher value
# [12] = viability rescue of complex I mutant cybrids, primary screen, cell-based, galactose medium, ATP luminescence (AID 1645843;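 active means z-score of at least 1.8 in each of two replicates, scored against plate mean and spread of sample wells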;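 further: positive z means more ATP and so rescue of galactose-driven cybrid death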); conditions: complex I mutant cybrid cells, 72 h, stronger effect = higher value
# [13] = test system: F380Y/beta1; assay: modulators of BK channel variants, profiling panel, selectivity assay, cell-based, U2OS BacMam, thallium flux, beta subunits (AID 1259406); conditions: at 30 µM;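 further: initial slope of Thallos dye fluorescence rise after thallium is added; log ratio against the mean of 0.3% DMSO vehicle wells on the same plate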
# [14] = test system: F380Y/beta4; assay: as above; conditions: at 30 µM
# [15] = test system: R275C; assay: as above; conditions: at 30 µM
# [16] = test system: R275C/beta1; assay: as above; conditions: at 30 µM
# [17] = test system: R275C/beta2Delta; assay: as above; conditions: at 30 µM
# [18] = test system: R275C/beta4; assay: as above; conditions: at 30 µM
# [19] = test system: R275C/Slo1WT/beta2; assay: as above; conditions: at 30 µM
# [20] = liver-stage malaria parasite growth inhibition, primary screen, cell-based, HepG2, luciferase luminescence, HepG2 viability (AID 624349; in the data active means parasite load remaining mostly below about 12%, no sharp cut-off; inactive means mostly above about 10%;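 further: 100% = mean of DMSO negative control wells on the same plate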); conditions: P. berghei liver stage in HepG2, luciferase luminescence, concentration not given here; parasite load remaining: stronger effect = lower value; viability: measured here: HepG2 viability without parasites
smiles,measurement,setting,value
OC(CCN1CCCCC1)(c1ccccc1)C1CCCCC1 (configuration not stated),inhibition,[1],-21%
same,score,[2],1.21
same,rescue above control,[3],1.37
same,cytochrome c release ratio,[4],1.32
same,inhibition of aggregation,[5],88.9%
same,glutamate uptake change,[6],-20.9%
same,aggregation suppression score,[7],1.42
same,survival,[8],3.42 (inactive)
same,inhibition,[9],0% (inactive)
same,fluorescence ratio,[10],0.99 (inactive)
same,mean signal,[11],211 (inactive)
same,z-score,[12],-0.545 (inactive) and -0.525 (inactive)
same,log fold change Tl+ flux,[13],0.00768 (inactive)
same,log fold change Tl+ flux,[14],0.0698 (inactive)
same,log fold change Tl+ flux,[15],-0.119 (active)
same,log fold change Tl+ flux,[16],0.105 (inactive)
same,log fold change Tl+ flux,[17],-0.0882 (inactive)
same,log fold change Tl+ flux,[18],0.0638 (inactive)
same,log fold change Tl+ flux,[19],0.0146 (inactive)
CCN(CC)CCOC(=O)C1(C2CCCCC2)CCCCC1,inhibition,[1],-0.16%
same,score,[2],0.92
same,rescue above control,[3],8.2
same,cytochrome c release ratio,[4],0.58
same,inhibition of aggregation,[5],78.3%
same,glutamate uptake change,[6],-7.11%
same,aggregation suppression score,[7],1.04
same,survival,[8],16.2 (inactive)
same,inhibition,[9],-4% (inactive)
same,fluorescence ratio,[10],1.01 (inactive)
same,mean signal,[11],236 (inactive)
same,z-score,[12],-0.95 (inactive) and -0.895 (inactive) and -2.66 (inactive)
same,log fold change Tl+ flux,[13],-0.0697 (inactive)
same,log fold change Tl+ flux,[14],-0.0157 (inactive)
same,log fold change Tl+ flux,[15],-0.00463 (inactive)
same,log fold change Tl+ flux,[16],0.0871 (inactive)
same,log fold change Tl+ flux,[17],0.0332 (inactive)
same,log fold change Tl+ flux,[18],0.0991 (inactive)
same,log fold change Tl+ flux,[19],0.00259 (inactive)
CCCNC(C)C(=O)Nc1ccccc1C (configuration not stated),inhibition,[1],1.52%
same,score,[2],1.18
same,rescue above control,[3],-3.71
same,cytochrome c release ratio,[4],0.7
same,inhibition of aggregation,[5],74.9%
same,glutamate uptake change,[6],3.66%
same,aggregation suppression score,[7],1.11
same,survival,[8],13.5 (inactive)
same,inhibition,[9],-1% (inactive)
same,fluorescence ratio,[10],0.103 (active)
same,mean signal,[11],270 (inactive)
same,z-score,[12],0.075 (inactive) and 0.325 (inactive) and 0.175 (inactive)
same,log fold change Tl+ flux,[13],0.00249 (inactive)
same,log fold change Tl+ flux,[14],0.0146 (inactive)
same,log fold change Tl+ flux,[15],-0.0216 (inactive)
same,log fold change Tl+ flux,[16],-0.0631 (inactive)
same,log fold change Tl+ flux,[17],0.0403 (inactive)
same,log fold change Tl+ flux,[18],-0.00233 (inactive)
same,log fold change Tl+ flux,[19],0.0338 (inactive)
CN(C)C(=O)Oc1ccc[n+](C)c1,inhibition,[1],18.4%
same,score,[2],1.37
same,rescue above control,[3],-0.24
same,cytochrome c release ratio,[4],0.97
same,inhibition of aggregation,[5],27%
same,glutamate uptake change,[6],-0.9%
same,aggregation suppression score,[7],1.35
same,parasite load remaining,[20],46.4% (inactive) and 38.1% (inactive) and 33.2% (inactive)
same,viability,[20],90.6% and 93.2% and 82.1%
same,inhibition,[9],-1% (inactive)
same,fluorescence ratio,[10],1.01 (inactive)
same,mean signal,[11],265 (inactive)
same,z-score,[12],0.81 (inactive) and 0.62 (inactive)
same,log fold change Tl+ flux,[13],0.0465 (inactive)
same,log fold change Tl+ flux,[14],-0.0469 (inactive)
same,log fold change Tl+ flux,[15],-0.0114 (inactive)
same,log fold change Tl+ flux,[16],-0.0401 (inactive)
same,log fold change Tl+ flux,[17],0.0292 (inactive)
same,log fold change Tl+ flux,[18],-0.0147 (inactive)
same,log fold change Tl+ flux,[19],0.0451 (inactive)
